Laboratory results from PubChem BioAssay AID1159580 (chemical genetic matrix, 2015).
About 2,000 (36%) of roughly 5,500 compounds were called active. Roughly 18% stayed inconclusive and do not appear here. Rule as the data show it: active = normalized growth mostly below about 0.91 (no sharp cut-off); inconclusive = no clear call, values can overlap the other calls; inactive = mostly above about 0.92. The list shows a part of the results.

Assay: chemical genetic growth profiling, strain panel (AID 1159580);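 also: tested at 20 µM; growth read once vehicle control cultures reached saturation at 30 °C; 1 = growth at the plate median or of vehicle wells; lower values mean less growth of the strain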
Conditions: S. cerevisiae deletion strains, growth OD

Measured: normalized growth

Oc1cc(Cl)ccc1Oc1ccc(Cl)cc1Cl
active: locus YAL021C, strain ccr4, hits give low values 0.0638 | locus YAL026C, strain drs2, hits give low values 0.0609 | locus YAL030W, strain snc1, hits give low values 0.0536 | locus YBL061C, strain skt5, hits give low values 0.0556 | locus YBR009C, strain hhf1, hits give low values 0.061 | locus YBR023C, strain chs3, hits give low values 0.0591 | locus YBR171W, strain sec66, hits give low values 0.0725 | locus YBR231C, strain swc5, hits give low values 0.0579 | locus YBR279W, strain paf1, hits give low values 0.0562 | locus YCL011C, strain gbp2, hits give low values 0.0544 | locus YCL016C, strain dcc1, hits give low values 0.0625 | locus YCL069W, strain vba3, hits give low values 0.0589 | locus YCR088W, strain abp1, hits give low values 0.0589 | locus YDL005C, strain med2, hits give low values 0.0705 | locus YDL040C, strain nat1, hits give low values 0.0546 | locus YDR001C, strain nth1, hits give low values 0.0558 | locus YDR069C, strain doa4, hits give low values 0.0627 | locus YDR137W, strain rgp1, hits give low values 0.0997 | locus YDR159W, strain sac3, hits give low values 0.0882 | locus YDR195W, strain ref2 0.117 | locus YDR297W, strain sur2, hits give low values 0.0544 | locus YDR334W, strain swr1, hits give low values 0.0588 | locus YDR335W, strain msn5, hits give low values 0.0583 | locus YDR392W, strain spt3, hits give low values 0.0729 | locus YEL003W, strain gim4, hits give low values 0.0524 | locus YEL037C, strain rad23, hits give low values 0.0551 | locus YEL061C, strain CIN8 (second series), hits give low values 0.0576 | locus YER015W, strain faa2, hits give low values 0.0585 | locus YER016W, strain bim1, hits give low values 0.0591 | locus YER111C, strain swi4, hits give low values 0.0671 | locus YER155C, strain BEM2 (second series), hits give low values 0.0885 | locus YFR010W, strain ubp6, hits give low values 0.0707 | locus YGL167C, strain pmr1, hits give low values 0.0693 | locus YGL173C, strain kem1, hits give low values 0.0649 | locus YGL227W, strain vid30, hits give low values 0.0625 | locus YGL240W, strain doc1, hits give low values 0.0739 | locus YGL253W, strain hxk2, hits give low values 0.054 | locus YHR013C, strain ard1, hits give low values 0.104 | locus YHR027C, strain rpn1, hits give low values 0.059 | locus YHR030C, strain SLT2, hits give low values 0.104 | locus YHR079C, strain IRE1, hits give low values 0.121 | locus YHR142W, strain chs7, hits give low values 0.0756 | locus YJL092W, strain hpr5, hits give low values 0.0585 | locus YJL095W, strain BCK1 (second series), hits give low values 0.0552 | locus YJL095W, strain BCK1, hits give low values 0.127 | locus YJL115W, strain asf1, hits give low values 0.0692 | locus YJL129C, strain trk1, hits give low values 0.084 | locus YJL154C, strain vps35, hits give low values 0.0565 | locus YJL164C, strain tpk1, hits give low values 0.0601 | locus YJL166W, strain qcr8, hits give low values 0.0623 | locus YJR066W, strain TOR1, hits give low values -0.00201 | locus YKL160W, strain elf1, hits give low values 0.0596 | locus YKR026C, strain gcn3, hits give low values 0.0592 | locus YKR091W, strain srl3, hits give low values 0.0544 | locus YLL001W, strain dnm1, hits give low values 0.0612 | locus YLL026W, hits give low values 0.0561 | locus YLL041C, strain sdh2, hits give low values 0.0533 | locus YLR027C, strain aat2, hits give low values 0.0538 | locus YLR113W, strain HOG1, hits give low values 0.158 | locus YLR221C, strain rsa3, hits give low values 0.0589 | locus YLR258W, strain gsy2, hits give low values 0.0574 | locus YLR262C, strain YPT6 (second series), hits give low values 0.0751 | locus YLR320W, strain mms22, hits give low values 0.0752 | locus YLR342W, strain FKS1, hits give low values 0.0642 | locus YLR357W, strain rsc2, hits give low values 0.118 | locus YLR370C, strain arc18, hits give low values 0.0628 | locus YLR384C, strain iki3, hits give low values 0.057 | locus YML120C, strain ndi1, hits give low values 0.0562 | locus YMR058W, strain fet3, hits give low values 0.0596 | locus YMR125W, strain sto1, hits give low values 0.0732 | locus YMR129W, hits give low values 0.0549 | locus YMR205C, strain PFK2, hits give low values 0.0834 | locus YMR231W, strain pep5, hits give low values 0.0636 | locus YNL071W, strain lat1, hits give low values 0.0584 | locus YNL183C, strain NPR1, hits give low values 0.00315 | locus YNL209W, strain ssb2, hits give low values 0.0563 | locus YNL248C, strain rpa49, hits give low values 0.0865 | locus YNL322C, strain KRE1 (second series), hits give low values 0.0621 | locus YNR049C, strain mso1, hits give low values 0.0553 | locus YOR001W, strain rrp6, hits give low values 0.0701 | locus YOR070C, strain gyp1, hits give low values 0.0564 | locus YOR080W, strain dia2, hits give low values 0.0614 | locus YOR083W, strain WHI5, hits give low values 0.0594 | locus YOR106W, strain vam3, hits give low values 0.066 | locus YOR231W, strain MKK1, hits give low values 0.109 | locus YOR265W, strain rbl2, hits give low values 0.0537 | locus YOR270C, strain vph1, hits give low values 0.0953 | locus YOR290C, strain snf2, hits give low values 0.0603 | locus YPL051W, strain arl3, hits give low values 0.0598 | locus YPL078C, strain atp4, hits give low values 0.0627 | locus YPL106C, strain sse1, hits give low values 0.103 | locus YPL240C, strain hsp82, hits give low values 0.0561 | locus YPL256C, strain CLN2, hits give low values 0.121
